Measurements taken from PubChem BioAssay (NCI).
The panel holds about 83,000 compounds, 20% with a hit somewhere; the sample as a whole holds those more often.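 Testing used 96-well plates and a 48-hour single-concentration exposure. Example: -40 means 40% of the starting cells died.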 Calls of active or inactive are those of the source. The calls were made as follows: active = growth percent below 10; inactive = the rest.

Legend:
Test in all cases: NCI-60 one-dose screen, 48 h (100 = growth as untreated, 0 = no growth, -100 = all killed)
Settings in all cases: 10 µM unless noted
[1] = test system: NCI-H23 lung
[2] = test system: NCI-H226 lung
[3] = test system: NCI-H322M lung
[4] = test system: HOP-62 NSCLC
[5] = test system: NCI-H460 lung
[6] = test system: HOP-92 NSCLC
[7] = test system: NCI-H522 lung
[8] = test system: A549/ATCC NSCLC
[9] = test system: 786-0 renal
[10] = test system: COLO 205 colon
[11] = test system: DU-145 prostate
[12] = test system: K-562 leukemia
[13] = test system: MALME-3M melanoma
[14] = test system: MDA-MB-231 breast
[15] = test system: RXF 393 renal
[16] = test system: SF-268 CNS
[17] = test system: SF-295 CNS
[18] = test system: SF-539 CNS
[19] = test system: UACC-257 melanoma
[20] = test system: M14 melanoma

Measured: growth

CCCCCCCCNc1cccc2c1C(=O)c1ccccc1C2=O
inactive: [1] 102% | [2] 96.5% | [3] 101% | [4] 115% | [5] 101% | [6] 109% | [7] 81.3% | [8] 91.7% | [9] 104% | [10] 116% | [11] 112% | [12] 97.2% | [13] 108% | [14] 96.1% | [15] 100% | [16] 94.9% | [17] 112% | [18] 121% | [19] 98.2% | [20] 107%

CCc1nnc(NC(=O)c2ccoc2COc2ccccc2)s1
inactive: [1] 57.9% | [2] 74.3% | [3] 86.9% | [4] 56.3% | [5] 27% | [6] 74.8% | [7] 38.6% | [8] 62.1% | [9] 72.2% | [10] 44.2% | [11] 75.4% | [12] 12.3% | [13] 47.5% | [14] 55.9% | [15] 54.2% | [16] 66.7% | [17] 36.1% | [18] 43.5% | [19] 76.9% | [20] 11.7%

C=C(C)[C@@H]1CC[C@]2(C(=O)O)CC[C@]3(C)[C@H](CC[C@@H]4[C@@]5(C)C/C(=C/c6ccc(OC)cc6)C(=O)C(C)(C)[C@@H]5CC[C@]43C)[C@@H]12
inactive: [2] 25% | [3] 30.4% | [4] 23.8% | [6] 18.9% | [7] 12.7% | [8] 16.8% | [9] 25.1% | [11] 34.4% | [12] 15.6% | [13] 42.2% | [14] 32.4% | [15] 43.9% | [16] 38.8% | [17] 11.9% | [18] 22.1% | [19] 31.1% | [20] 25.3%
active: [1] 8.25% | [5] 1.81% | [10] 2.57%

NC1=NN(c2ccccc2)C(=O)/C1=C/c1ccc(Cl)cc1
active: [14] -99%
inactive: [1] 98% | [2] 99.2% | [3] 97.8% | [4] 95.3% | [5] 99.1% | [6] 91.6% | [7] 90.6% | [8] 98.5% | [9] 94.4% | [10] 95.7% | [11] 107% | [12] 102% | [13] 92.4% | [15] 107% | [16] 102% | [17] 113% | [18] 111% | [19] 97.3% | [20] 97.2%

Fc1ccc(NCc2nnc(-c3ccc(Cl)cc3)o2)cc1
inactive: [1] 70.1% | [2] 71.8% | [3] 82.5% | [4] 84.6% | [5] 83.7% | [6] 67% | [7] 56.5% | [8] 66.1% | [9] 87.8% | [10] 90% | [11] 95.5% | [12] 53.8% | [13] 93.8% | [14] 55.6% | [15] 84.8% | [16] 77.9% | [17] 77.9% | [18] 90.6% | [19] 68.4% | [20] 77.9%

CCCCN1CCCCn2c1nc1c2c(=O)n(C)c(=O)n1C
inactive: [1] 108% | [2] 104% | [3] 110% | [4] 103% | [5] 101% | [6] 95.7% | [7] 90.1% | [8] 89% | [9] 100% | [10] 114% | [11] 105% | [12] 91.2% | [13] 116% | [14] 103% | [15] 108% | [16] 105% | [17] 106% | [18] 116% | [19] 97% | [20] 106%

O=[N+]([O-])c1ccc(N/N=C(\C(=N/Nc2ccc([N+](=O)[O-])cc2[N+](=O)[O-])c2ccccc2)c2ccccc2)c([N+](=O)[O-])c1
inactive: [1] 104% | [2] 93.5% | [3] 85.6% | [4] 89.5% | [5] 52.1% | [6] 92.4% | [7] 83.4% | [8] 51.4% | [9] 90.5% | [10] 43.8% | [11] 86.4% | [12] 97.3% | [13] 65.6% | [14] 94.2% | [15] 111% | [16] 82.6% | [17] 94.6% | [18] 89.2% | [19] 95.2% | [20] 100%

COc1ccc2c(c1)c(-c1nc(-c3cn(C)c4ncccc34)cs1)cn2CCN
inactive: [1] 81.2% | [2] 84.2% | [3] 77.2% | [4] 77.1% | [5] 31.7% | [6] 57.8% | [7] 93% | [8] 45.7% | [9] 94.4% | [10] 77% | [11] 69.6% | [12] 68.6% | [13] 105% | [14] 63.3% | [15] 96.1% | [16] 95.8% | [17] 99.1% | [18] 89.1% | [19] 98.3% | [20] 97.3%
